Source: PubChem BioAssay AID1942 (Johns Hopkins Ion Channel Center, 2009)
About 580 (24%) of roughly 2,400 compounds were called active.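 Rule for the calls: active = activity change at or above the mean plus 3 SD of buffer wells without dofetilide, per plate; inactive = the rest.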 Not all results are given here.

The compounds below were run against Potassium voltage-gated channel subfamily KQT member 2 (Rattus norvegicus) (UniProt O88943) (assay: KCNQ2 potentiation in CHO cells – cell-based, FluxOR thallium flux, counter-screen for hERG block protector project, confirmation (AID 1942;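 note: normalized value minus buffer-control mean plus three SD of buffer wells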)). Details: FluxOR thallium flux fluorescence, at 10 µM, stronger effect = higher value.
Sequence of Potassium voltage-gated channel subfamily KQT member 2 (Rattus norvegicus) (O88943 whole entry, looked up): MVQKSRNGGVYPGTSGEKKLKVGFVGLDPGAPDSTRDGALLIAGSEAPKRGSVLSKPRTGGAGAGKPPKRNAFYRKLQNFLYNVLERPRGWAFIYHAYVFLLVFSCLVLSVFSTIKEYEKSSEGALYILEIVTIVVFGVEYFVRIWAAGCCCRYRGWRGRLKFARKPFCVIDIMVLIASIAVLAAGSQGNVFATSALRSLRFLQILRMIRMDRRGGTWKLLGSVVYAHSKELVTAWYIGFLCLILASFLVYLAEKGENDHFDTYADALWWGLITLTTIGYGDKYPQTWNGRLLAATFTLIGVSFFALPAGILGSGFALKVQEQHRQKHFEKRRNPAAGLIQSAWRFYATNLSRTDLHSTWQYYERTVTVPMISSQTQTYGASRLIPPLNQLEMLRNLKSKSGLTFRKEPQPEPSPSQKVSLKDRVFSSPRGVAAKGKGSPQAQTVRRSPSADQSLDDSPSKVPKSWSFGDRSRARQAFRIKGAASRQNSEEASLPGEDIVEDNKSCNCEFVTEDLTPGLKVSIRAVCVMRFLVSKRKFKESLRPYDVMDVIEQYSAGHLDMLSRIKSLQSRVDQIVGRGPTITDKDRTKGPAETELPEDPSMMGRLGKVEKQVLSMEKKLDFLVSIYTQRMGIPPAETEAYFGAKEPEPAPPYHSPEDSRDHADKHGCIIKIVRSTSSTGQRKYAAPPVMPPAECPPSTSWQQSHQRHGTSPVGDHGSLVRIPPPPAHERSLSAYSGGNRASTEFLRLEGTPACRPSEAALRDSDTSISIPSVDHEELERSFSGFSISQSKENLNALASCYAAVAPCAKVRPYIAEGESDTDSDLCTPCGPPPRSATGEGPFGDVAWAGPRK

SMILES | activity change, less the hit threshold
CCCCCN(C(=O)CCC(=O)OCC(=O)N(C)C1CCCCC1)c1c(N)n(CCCC)c(=O)[nH]c1=O | -22.7% (inactive)
CC(=O)Nc1nc2c(F)cccc2s1 | -18.4% (inactive)
CN(C(=O)c1ccc(Cl)c(S(=O)(=O)N2CCOCC2)c1)c1ccccc1C(=O)O | -1.7% (inactive)
Cc1ccc(C(=O)NNC(=S)NC(=O)c2ccccc2)cc1 | -25.9% (inactive)
COc1cc(/C=N/n2cnc3scc(-c4cccs4)c3c2=O)cc(OC)c1OC | -21% (inactive)
CC1(C)CC(=O)c2c(nn(-c3ccccc3)c2-c2ccncc2)C1 | -16.4% (inactive)
O=C(NC(=S)N1CCc2ccccc21)c1ccccc1 | 38.5% (active)
CN(C(=O)CCc1ccccc1)c1nnc(-c2ccncc2)s1 | -20.2% (inactive)
Cc1ccc(C(=O)CC(=O)c2cc(Cl)ccc2O)cc1 | -19.3% (inactive)
S=c1[nH]c2cc(-c3ccccc3)ccc2o1 | 86.2% (active)
Cn1cc(CCC(=O)N2CCCC(Nc3ccc(F)cc3)C2)cn1 (stereo not given) | -23.8% (inactive)
COc1ccc(CNC(=O)C2CCCN2)cc1OC (stereo not given) | -26.1% (inactive)
OC(COC(c1ccccc1)c1ccccc1)CN1CCCCC1 (stereo not given) | -23.9% (inactive)
CSc1nc(C)c(Cc2ccccc2)c(=O)[nH]1 | -18.7% (inactive)
O=C(COC(=O)c1ccc(Br)o1)NC1CCCCC1 | -6% (inactive)
O=C(N/N=C/c1cc([N+](=O)[O-])ccc1O)c1ccc(COc2ccc3c(c2)CCC3)o1 | -47.5% (inactive)
CSc1nc2c(c(=O)[nH]1)C(c1ccc(Br)cc1)CC(=O)N2 (stereo not given) | -18.9% (inactive)
CCC(=O)c1cc2c(C)cc(=O)oc2c(C)c1O | -12.6% (inactive)
O=c1c2cc(Cl)ccc2[nH]c(=S)n1Cc1cccs1 | -11.7% (inactive)
COc1ccc(NC(=S)NC(NC(=O)c2cccc3ccccc23)C(Cl)(Cl)Cl)c([N+](=O)[O-])c1 (stereo not given) | -21.8% (inactive)

SMILES | activity change, less the hit threshold
Cc1[nH]c(=S)sc1Cc1ccc(Cl)c(Cl)c1 | -16% (inactive)
O=C(NC(=S)Nc1ccccc1N1CCCC1)c1ccccc1Br | -29.8% (inactive)
Cc1ccc(O)c(C(=O)CC(=O)c2ccccc2Cl)c1 | -13.5% (inactive)
C/C(=N/NC(=O)c1ccncc1)c1ccc2c(c1)OCO2 | -22.1% (inactive)
O=C(NC(=S)Nc1ccc(N2CCCCC2)cc1)c1ccco1 | 45.9% (active)
Cc1ccc(CC23CN4CCN(CC(C4)C2O)C3)c(C)c1 (stereo not given) | -8.4% (inactive)
COC(=O)c1cc(-c2ccc(C)cc2)n[nH]1 | -3.5% (inactive)
O=C(CN1C(=O)COc2ccccc21)NNC(=O)Nc1ccccc1F | -21.5% (inactive)
COc1ccc(C(=O)NCc2nnc(SCC(=O)NC3CCCCC3)n2C)cc1 | -21.9% (inactive)
Nc1cccc(Oc2cnccn2)c1 | -17.9% (inactive)
CCCCCn1c(=S)[nH]c2ncccc2c1=O | 17.1% (active)
O=S(=O)(NCc1ccc(Cl)cc1Cl)c1ccc(N2CCOCC2)nc1 | -15% (inactive)
COc1ccc(Cc2c(O)nc(SCC(=O)NC(C)(C)C)[nH]c2=O)cc1 | -19.2% (inactive)
CCn1c(O)c(N=NC2=NC(=O)CS2)c2cc(C)ccc21 | -10.5% (inactive)
CC1Cc2ccccc2N1C(=S)NC(=O)C1(C)CC1(Cl)Cl (stereo not given) | 38.1% (active)
O=C(CC1CCCC1)Nc1ccc2c(c1)CCC2 | 54.5% (active)
CC1CCCC(C(=O)OCc2ccccc2)N1 (stereo not given) | -16.7% (inactive)
Cc1cccc(N2C(=O)C(O)=C(C(=O)c3cccs3)C2c2cccc(Oc3ccccc3)c2)n1 (stereo not given) | -18.2% (inactive)
COc1ccc(C2CC(c3ccc(Cl)cc3Cl)Nc3nc(N)nn32)cc1OC (stereo not given) | -21.7% (inactive)
O=C1CSC(=S)N1/N=C/c1cc(Br)ccc1O | -6.3% (inactive)

SMILES | activity change, less the hit threshold
CC(C)C(=O)Nc1cccc(C(=O)Nc2ccccc2C(=O)O)c1 | -17.8% (inactive)
CCOc1ccc(NC(=O)CN(C)C(=O)c2c(-c3c(F)cccc3Cl)noc2C)cc1OCC | -16.8% (inactive)
O=C1c2ccccc2NC(c2ccc(Br)s2)N1O (stereo not given) | 70.9% (active)
Cc1ccc(-c2nc(CSCC(=O)N3CCOCC3)c(C)o2)cc1 | -25.1% (inactive)
Cc1cc(C)c(Cn2c3ccccc3c3cnn(CC(=O)NCc4ccccn4)c(=O)c32)c(C)c1 | -12.3% (inactive)
CC(=O)Nc1ccccc1C(=O)C(=O)Nc1ccc(Cl)cc1 | -18.3% (inactive)
CCCOc1ccc(OC(=O)c2ccc(Br)o2)cc1 | 6.3% (active)
COC(=O)Oc1ccc(/C=C/C(=O)OC(C)C)cc1OC(=O)OC | 3% (active)
Cc1ccccc1NC(=S)NC(=O)c1cc(-c2ccccc2)nc2ccccc12 | 2% (active)
O=C(O)c1ccc(S(=O)(=O)/N=C2\C=C(Nc3ccccc3F)C(=O)c3ccccc32)cc1 | 3.9% (active)
CN(Cc1cccc(C(F)(F)F)c1)Cc1nc(-c2cnccn2)no1 | -21.7% (inactive)
O=C(O)C1C2CCC(O2)C1C(=O)Nc1ccc(F)c(Cl)c1 (stereo not given) | -21% (inactive)
Cc1nn(CCC(=O)NNC(=S)Nc2ccc(F)cc2)c(C)c1[N+](=O)[O-] | -18.9% (inactive)
COc1ccccc1NC(=O)Cc1nnc(SCC(=O)Nc2nccs2)n1C | -13.3% (inactive)
CCCCNC1=CC(=O)C(=O)c2ccccc21 | -18.9% (inactive)
Cn1cc([N+](=O)[O-])c(C(=O)NCc2cc3cc(Cl)ccc3[nH]2)n1 | -13.6% (inactive)
COC(=O)c1ccnc(/C=N/O)c1 | -13% (inactive)
Cc1ccccc1-c1nnn(CC(=O)NCc2ccc3c(c2)OCO3)n1 | -24.5% (inactive)
Cc1c(C#N)c(O)[nH]c(=O)c1N=Nc1ccc(Br)cc1C(=O)O | -13.8% (inactive)
Cc1nc(NC(=S)NC(=O)COc2ccc(Cl)cc2)ccc1Br | -19.1% (inactive)
